As usually defined, the inhibition is the drop in the measured response relative to a control, in per cent.

The text below walks through data of PubChem BioAssay AID1985 (Southern Research Specialized Biocontainment Screening …, 2009).

Structures are written as SMILES. Hit rate of the full screen: of about 2,300 compounds, about 1,000 (43%) were called active. The set was probably picked from earlier hits. The list shows a part of the results. Potency and affinity values are given separately. Unmarked numbers belong to inactive results. How the calls were made is not given here.

A short description of the experiment: modified counter assay using GFP fluorescence, PhoP regulon inhibitor project, dose response (AID 1985). The note with it: S. Typhi, 4 h; series mostly up to 150 µM; inhibition: at the top concentration.
For `COCCN1CC(=O)N2C(c3cccc(OC)c3)c3[nH]c4ccccc4c3C[C@H]2C1=O` (stereo partly drawn), the “inhibition” value was 10.3%. Consider `Cc1ccc2c(c1)C1CN(C)CCC1N2C(=O)COc1ccccc1F` (stereo not drawn), for which the “inhibition” value is 21.9%. To `CCOC(=O)c1cc(-c2ccc(F)cc2)n(CCC(=O)NC2CCN(Cc3ccccc3)CC2)c1C` belongs -13%; to `c1ccc(CN2CCC(Nc3nc(-c4cccs4)nc4ccccc34)CC2)cc1`, 17.1%; to `c1ccc(CN2CCC(N3CCN(Cc4ccc5c(c4)OCO5)CC3)CC2)cc1`, -25.1%. Consider `c1ccc(CN2CCC(Nc3nc(-c4ccccc4)nc4ccccc34)CC2)cc1`, for which the “inhibition” value was 32.4%.

For `Cc1ccccc1C(=O)c1cccn1CC(=O)NCCC1=CCCCC1`, the “inhibition” value was 13.5%. Consider `Cc1cc2ccccc2c(=O)n1CC(=O)NCCC1=CCCCC1`, for which the “inhibition” value was 10.5%.

Consider `Clc1ccc(OCc2nc(-c3ccc(Br)o3)no2)cc1`, for which the “inhibition” value was -12.4%. With `CN1CCN(c2ccccc2NC(=O)c2cc3c(s2)-c2ccccc2OC3)CC1`, the “inhibition” value is -16.3%. Turning to `NCC/C=C1/c2ccccc2CSc2ccccc21`, the “inhibition” value is -35.5%. The result for `c1ccc2c(Nc3nnc(-c4ccncc4)s3)cccc2c1` reads 15.6%.

On to `O=C(Nc1ccc(N2CCOCC2)cc1)c1ccc(S(=O)(=O)NCc2ccco2)cc1`, for which the “inhibition” value was 12%.

As to `CCc1cccc(NC(=O)CSC2=NS(=O)(=O)c3ccccc32)c1`, the “inhibition” value is 37.1%. `O=C(CNC(=O)Cn1ccc2ccccc2c1=O)NCCCN1CCCCCC1`: the “inhibition” value was -3.62%. In the case of `O=C1CCCN1CCC1CCN(C2CC(=O)N(c3ccc(Cl)cc3)C2=O)CC1` (stereo not drawn), the “inhibition” value is 3.09%. The result for `CC(NCC(O)COCCC12CC3CC(CC(C3)C1)C2)c1ccccc1` (stereo not drawn) reads 3.19%. The result for `CS(=O)(=O)c1cnc2c(-c3ccsc3)cnn2c1N` reads -32.5%; that for `O=C(CCSCc1ccccc1F)NCc1cccs1`, 0.85%; that for `CC(OC(=O)Cc1coc2cc3c(cc12)CCC3)C(=O)NCc1ccc2c(c1)OCO2` (stereo not drawn), -2.07%. The result for `COc1cc2[nH]c(=S)n(CC3CCCO3)c(=O)c2cc1OC` (stereo not drawn) reads -1.07%. As to `Cc1ccc(NC2OC(CO)C(O)C(O)C2O)cc1` (stereo not drawn), the “inhibition” value is 6.18%. In the case of `Cc1cn([C@H]2C[C@H](N=[N+]=[N-])[C@@H](CO)O2)c(=O)[nH]c1=O`, the “inhibition” value was -20.3%. As for `O=C(COC(=O)CNC(=O)c1ccccc1)Nc1ccc(F)c([N+](=O)[O-])c1`, the “inhibition” value was 4.84%. Consider `Cc1[nH]nc2c1C(c1ccc(-c3ccccc3C#N)o1)C(C#N)=C(N)O2` (stereo not drawn), for which the “inhibition” value is -8.42%. The result for `O=C(NCc1cccs1)C(=O)NCC(c1ccco1)N1CCN(c2ccc(F)cc2)CC1` (stereo not drawn) reads 0.62%. To `CCCN(CCC)CC(=O)Nc1cccc2c1OCO2` belongs 4.86%; to `O=C(NC(=S)Nc1c(F)cc(F)cc1Br)c1ccc2c(c1)OCCO2`, -3.71%; to `O=C(/C=C/c1ccco1)NC(=S)Nc1cccc(-c2nc3ccccc3o2)c1`, -12.6%. The result for `CC(=O)c1cccc(NC(=S)NNC(=O)c2ccco2)c1` reads 1.31%; that for `O=C(/C=C/c1ccccc1)NNC(=O)c1ccco1`, -23.5%. For the compound `c1csc(-n2nc3ccccc3n2)c1`, the “inhibition” value was -6.55%. As to `CC1Cc2ccccc2N1C(=O)CN1C(=O)C(=O)N(Cc2ccccc2)C1=O` (stereo not drawn), the “inhibition” value is -20.8%. To `CC(C)(C)SCCNC(=O)c1ccccc1` belongs 18.5%; to `CCOc1ccc(-c2c[n+]3c(n2-c2ccccc2)CCCCC3)cc1`, -17.4%; to `COCCCNc1c2c(nc3nnnn13)CCCC2`, -4.03%. The result for `CC(C)(C)c1ccc(OCCNC(=S)Nc2ccccc2)cc1` reads -2.57%. On to `C#CCOC(=O)c1ccccc1C(=O)OCC#C`, for which the “inhibition” value was 12.4%. Consider `O=C(NCCCNc1ccnc2cc(Cl)ccc12)c1ccccc1F`, for which the “inhibition” value was -0.31%. The result for `C=CCNc1nc(-c2ccccc2)nc(-n2ccnc2)n1` reads -15.1%. To `O=C(CSc1nc2ccccc2o1)c1cc2ccccc2oc1=O` belongs 25.9%.

Regarding `CC(Sc1nc2ccccc2o1)C(=O)O` (stereo not drawn), the “inhibition” value is 34.4%. Consider `CN(CCO)CC(O)Cn1cnc2c1c(=O)n(C)c(=O)n2C` (stereo not drawn) (tested in a mixture with another compound), for which the “inhibition” value is 9.5%. The result for `Cc1ccc(N2CC(C(=O)OCc3ccccc3F)CC2=O)cc1` (stereo not drawn) reads -10.2%. Consider `Cc1cc2oc(=O)cc(CN3CCN(C/C=C/c4ccccc4)CC3)c2cc1O`, for which the “inhibition” value was 19.4%.

In the case of `O=C(O)/C=C/c1cn(-c2ccccc2)nc1-c1cc2ccccc2oc1=O`, the “inhibition” value is 10.6%. The result for `Oc1c(Br)cc(Br)cc1Oc1ccc(Br)cc1Br` reads -3.41%. The result for `Oc1c(Br)cc(Br)cc1C=Nc1cccc2ncccc12` reads 21.8%; that for `Cc1cccc(N/N=C/c2ccc(O)c(O)c2O)c1`, 26.2%; that for `Cc1cc(C)nc(NS(=O)(=O)c2ccc(N3C(=O)C4CC=C(Cl)CC4C3=O)cc2)n1` (stereo not drawn), -20.4%.

In the case of `Cc1cc(C)cc(NC(=O)C(Sc2nnc(C)c(=O)[nH]2)c2ccccc2)c1` (stereo not drawn), the “inhibition” value was 16.1%. For the compound `Cc1c(C)n(C)c2ccc(C(=O)NCc3cccs3)cc12`, the “inhibition” value was 18.9%. To `Cc1cccc2cc(C(c3nnnn3Cc3ccccc3)N3CCN(C)CC3)c(=O)[nH]c12` (stereo not drawn) belongs 23.6%; to `CCN(CC)C(=O)CNC(=O)Cc1ccc(Cl)cc1`, -19.9%; to `CCCCc1ccc2[nH]cc(CCN)c2c1`, 14.2%.

With `S=C1SCN(Cc2cccnc2)CN1Cc1cccnc1`, the “inhibition” value is 29.1%.

As for `Cc1nc2nc(COc3ccccc3)nn2c(C)c1Cl`, the “inhibition” value was 5.1%.

`O=C(Nc1ccc(N2CCOCC2)c(Cl)c1)c1ccccc1F`: the “inhibition” value is 14.4%. The result for `O=C(Nc1ccc(Nc2ccncc2)cc1)c1ccc([N+](=O)[O-])cc1` reads 27.2%; that for `CC(=O)Nc1cccc(NS(=O)(=O)Cc2ccc(Cl)cc2)c1`, -8.02%; that for `Cc1cc2oc(C(=O)NCc3ccncc3)c(C)c2cc1C`, -7.42%. With `COc1ccc2c(c1)CC1(CN2C)C(=O)NC(=O)N(CCc2ccccc2)C1=O` (stereo not drawn), the “inhibition” value is 18.7%. The result for `Cc1ccc(C(=O)O)cc1N=Cc1cc(Br)cc(Br)c1O` reads -3.47%; that for `Nc1ccc(S(=O)(=O)c2ccc(N)cc2)cc1`, 1.39%. To `Nc1nonc1-n1nnc(C(=O)N/N=C/c2ccccc2O)c1CN1CCCC1` belongs 38.2%; to `O=C(N/N=C/c1cccnc1)c1cccc(Cl)c1`, -34.7%; to `Nc1cc(=O)[nH]c(=S)n1-c1cccc(C(F)(F)F)c1`, 21.7%.

`O=C1c2[nH]nc(-c3ccccc3O)c2C(c2ccc(F)cc2)N1CC1CCCO1` (stereo not drawn): the “inhibition” value is 7.59%. Consider `C=CCNC(=O)NC(=O)COC(=O)/C(C#N)=C/c1ccc(OC)cc1`, for which the “inhibition” value was 11%. On to `N#CCCn1ncc2ccccc21`, for which the “inhibition” value was -15.1%. For the compound `Cc1c(C)c2ccc(OC(C)C(=O)N[C@@H](Cc3c[nH]c4ccccc34)C(=O)O)c(C)c2oc1=O` (stereo partly drawn), the “inhibition” value is -7.47%.

As for `Cc1ccc(N=Cc2cc(Br)cc(Cl)c2O)cc1`, the “inhibition” value was 14.3%. `COc1ccc(/C=N/NC(=O)c2cccnc2)cc1`: the “inhibition” value is 10.5%. For the compound `CCN(CC)Cc1c(C(=O)N/N=C/c2cccc3ccccc23)nnn1-c1nonc1N`, the “inhibition” value was -0.25%. Take `Cc1cc(C(=O)Cn2cncn2)c(C)n1CCc1ccc(F)cc1`: the “inhibition” value is -9.81%.

As to `O=C(CCN1CCOCC1)Nc1ccccc1`, the “inhibition” value was 7.63%. On to `COc1ccc(Cl)cc1NC(=O)CCN1CCOCC1`, for which the “inhibition” value is -23.1%. The result for `CCCNC(=O)COc1ncnc2sc(C)c(C)c12` reads 2.57%; that for `Cc1cc(C)cc(N(C(=O)CNC(=O)c2cccs2)C(C(=O)NC2CCCC2)c2cccnc2)c1` (stereo not drawn), -9.22%.

For `Cc1c(C2(O)C(=O)Nc3ccc(F)cc32)c(=O)n(-c2ccccc2)n1C` (stereo not drawn), the “inhibition” value is 0.39%. For the compound `C=CCOC(=O)C1=C(C)NC2(O)c3ccccc3C(=O)C12O` (stereo not drawn), the “inhibition” value is 0.1%. The result for `N#C/C(=C\c1ccc(O)c(O)c1)C(=O)NCc1ccccc1` reads 38.4%; that for `Cn1c(CN2CCCC2)nc2cc(NC(=O)COc3ccc(Cl)cc3)ccc21`, 24.1%. Consider `CCc1nn(CCCN2CCN(c3cccc(Cl)c3)CC2)c(=O)n1CCOc1ccccc1`, for which the “inhibition” value was 9.36%. For the compound `CC1CCN(CCCCOc2ccc(Cl)cc2)CC1`, the “inhibition” value was 20.8%.

Take `Cc1c(C)n(C)c2ccc(C(=O)NCCCN3CCCC3)cc12`: the “inhibition” value is 28.8%. The result for `Cc1ccc(-c2nnc3sc(-c4ccncc4)nn23)cc1` reads 25.5%; that for `COc1ccc(C2C(C(=O)N3CCC4(CC3)OCCO4)CC(=O)N2c2ccc(OC)cc2)cc1` (stereo not drawn), 12.2%; that for `O=C(c1ccc2c(c1)[nH]c(=S)n1c3ccccc3nc21)N1CCN(c2cccc(Cl)c2)CC1`, 14.9%. To `CCNC(=S)Nc1cccc(S(=O)(=O)Nc2ccccc2OC)c1` belongs 18.7%. Take `O=S(=O)(Nc1ncccn1)c1ccc(NC(=S)Nc2ccccc2Cl)cc1`: the “inhibition” value was 36.4%. The result for `COC(=O)Cc1ccc(NC(=S)NCc2ccc(Cl)cc2)cc1` reads -22.3%; that for `Cc1ccc(C)c(SCC(=O)Nc2ccc(S(=O)(=O)Nc3ncccn3)cc2)c1`, 34.1%; that for `COc1cc(NS(=O)(=O)c2ccc(NC(=S)Nc3ccccc3)cc2)nc(OC)n1`, 36.1%.

For `NC(N)=NC(N)=Nc1cccc2ccccc12`, the “inhibition” value was 18%. For `CCNC(=O)c1ccc(C2SCC(=O)N2CCc2ccccc2)cc1` (stereo not drawn), the “inhibition” value was 16.7%. For the compound `COc1ccc(NC(=O)CN(C)S(=O)(=O)c2ccc(Cl)cc2)cc1Cl`, the “inhibition” value is 21.3%. To `COc1cccc(NC(=O)COC(=O)Cc2ccccc2[N+](=O)[O-])c1` belongs -2.16%.

For `Oc1ccccc1N=Cc1c(O)ccc2oc3c(c12)CCCC3`, the “inhibition” value is -7.38%. The result for `CC(=O)NCc1ccc(C(=O)CSc2nnc(-c3ccncc3)n2Cc2ccccc2)o1` reads -20.9%; that for `Cc1[nH]c2ccccc2c1/C=N/Nc1nc2ccccc2[nH]1`, 7.61%.

Take `O=C(CN(CCc1ccccc1)C(=O)CNS(=O)(=O)c1ccc(F)cc1)NCC1CCCO1` (stereo not drawn): the “inhibition” value was 13.2%. The result for `COc1ccc(/C=N/NC(=O)c2ccc3c(c2)OCO3)cc1` reads 28.6%; that for `OCn1ncn(-c2ccccc2)c1=S`, -2.16%. Turning to `CCN(CC)/C(N)=N/c1nc(C)cc(C)n1`, the “inhibition” value was -12.9%. As for `c1ccc(-c2nnc(-c3c[nH]c4ccccc34)nc2-c2ccccc2)cc1`, the “inhibition” value was 13.8%. To `COC(=O)c1ccc(S(=O)(=O)N2CCC(c3nc4ccccc4o3)CC2)cc1` belongs 6.39%; to `Cc1cc(N2CCN(C3CCCCC3)CC2)nc2cccc(O)c12`, 21.3%; to `O=C(CN1C2=NCCCN2c2ccccc21)c1ccc([N+](=O)[O-])cc1`, 24.9%. The result for `O=C(CN1C2=NCCCN2c2ccccc21)c1ccc2c(c1)OCO2` reads 28%; that for `CC(C)N=C1NN=C(c2ccc(F)cc2)CS1`, -1.37%. To `COc1ccc(Cn2c(=N)c(C(=O)NCC3CCCO3)cc3c(=O)n4ccccc4nc32)cc1` (stereo not drawn) belongs 28.2%; to `Cn1cc(S(=O)(=O)NCC2CCCO2)c(=O)n(C)c1=O` (stereo not drawn), 7.24%. As for `COc1ccc(Nc2nnc(SCC3CCCO3)s2)cc1` (stereo not drawn), the “inhibition” value was -4%. Take `COc1ccccc1Nc1nc(NCC2CCCO2)c2ccccc2n1` (stereo not drawn): the “inhibition” value is 33.1%.

As to `COc1ccc(CCn2c(=N)c(C(=O)NCC3CCCO3)cc3c(=O)n4ccccc4nc32)cc1` (stereo not drawn), the “inhibition” value is 0.56%. In the case of `Cc1cccn2c(=O)c3cc(C(=O)NCC4CCCO4)c(=N)n(C4CCCC4)c3nc12` (stereo not drawn), the “inhibition” value was -27.2%. Take `COc1ccc(Nc2nc(NCC3CCCO3)c3ccccc3n2)c(OC)c1` (stereo not drawn): the “inhibition” value was 22.7%.
